Measured values taken from PubChem BioAssay (Tox21).
Results filed as inconclusive are left out. Activity calls are given as the source filed them. Unless noted, calls come from the whole dose curve; as a rule, active = well fitted curve in the direction sought with a large enough effect in the repeat runs; inconclusive = weak or mixed curves; inactive = no such curve, though single readings can be large; an effect the other way counts as inactive or inconclusive.

Columns and labels:
[1] = qHTS assay to test for compound auto fluorescence at 535 nm (green) in HEK293 cells (AID 720680)
[2] = qHTS assay to test for compound auto fluorescence at 460 nm (blue) in HEK293 cell free culture (AID 720681)
Summary of the method: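 Compounds were added to cell-free DMEM with 10% FBS and fluorescence read directly. The blue channel used 405 nm excitation and 460 nm emission, with triamterene as the reference fluorophore.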

[3] = qHTS assay to test for compound auto fluorescence at 535 nm (green) in HEK293 cell free culture (AID 720682)
Summary of the method: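 Green-label autofluorescence (485 nm excitation, 535 nm emission) measured on compound added to cell-free culture medium (DMEM, 10% FBS). Output is expressed relative to fluorescein.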

[4] = qHTS assay to test for compound auto fluorescence at 590 nm (red) in HEK293 cell free culture (AID 720683)
Summary of the method: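 Cell-free wells of DMEM with 10% FBS received compound, and intrinsic fluorescence was read at excitation/emission 540/590 nm. Values expressed as equivalence to Rose Bengal sodium.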

[5] = qHTS assay to test for compound auto fluorescence at 590 nm (red) in HepG2 cell free culture (AID 720684)
Summary of the method: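 Rose Bengal sodium served as the reference for red signal. Test compounds were dispensed into serum-containing MEM (10% FBS) without cells, and plates were read at 540/590 nm.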

[6] = qHTS assay to test for compound auto fluorescence at 460 nm (blue) in HepG2 cell free culture (AID 720685)
Summary of the method: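 Cell-free plates of MEM plus 10% FBS received 23 nL compound or DMSO vehicle; blue-channel (405/460 nm) intensity scored against triamterene as reference fluorophore.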

[7] = qHTS assay to test for compound auto fluorescence at 535 nm (green) in HepG2 cell free culture (AID 720686)
[8] = qHTS assay to test for compound auto fluorescence at 460 nm (blue) in HepG2 cells (AID 720687)
Summary of the method: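 HepG2 cells in MEM with 10% FBS, attached overnight at 37 C, were exposed to compound or DMSO for 1 hr at 37 C, 5% CO2. Blue fluorescence was read at 405/460 nm, with triamterene as reference fluorophore.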

[9] = target: Glucocorticoid receptor (Homo sapiens) (UniProt P04150); experiment: qHTS assay to identify small molecule agonists of the glucocorticoid receptor (GR) signaling pathway (AID 720691; active = well fitted activation curve with a large enough effect in the signal ratio in the repeat runs, not every such curve was filed as active; the % refers to the signal ratio)
Chain of Glucocorticoid receptor (Homo sapiens) (P04150 whole entry, looked up): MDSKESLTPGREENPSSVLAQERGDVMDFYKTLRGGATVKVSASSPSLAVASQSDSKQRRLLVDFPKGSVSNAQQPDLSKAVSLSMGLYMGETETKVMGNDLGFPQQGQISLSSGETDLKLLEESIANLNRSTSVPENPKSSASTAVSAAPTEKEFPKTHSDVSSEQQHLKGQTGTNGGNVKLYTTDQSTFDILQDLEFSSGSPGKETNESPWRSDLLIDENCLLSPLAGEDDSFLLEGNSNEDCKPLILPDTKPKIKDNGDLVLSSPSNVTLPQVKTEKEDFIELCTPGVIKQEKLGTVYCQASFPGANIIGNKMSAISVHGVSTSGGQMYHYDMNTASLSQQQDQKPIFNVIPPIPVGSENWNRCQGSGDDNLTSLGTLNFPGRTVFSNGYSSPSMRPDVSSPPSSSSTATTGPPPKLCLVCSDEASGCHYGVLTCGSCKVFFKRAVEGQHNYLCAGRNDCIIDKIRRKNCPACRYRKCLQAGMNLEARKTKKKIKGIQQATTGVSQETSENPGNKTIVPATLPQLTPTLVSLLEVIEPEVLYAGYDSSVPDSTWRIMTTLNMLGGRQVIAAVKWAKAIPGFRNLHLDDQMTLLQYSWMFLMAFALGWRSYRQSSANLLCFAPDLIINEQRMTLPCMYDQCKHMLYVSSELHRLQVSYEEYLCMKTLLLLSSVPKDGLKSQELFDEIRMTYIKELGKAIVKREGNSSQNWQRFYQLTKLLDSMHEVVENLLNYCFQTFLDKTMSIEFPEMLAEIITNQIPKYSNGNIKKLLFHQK
Summary of the method: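 Cells: GR-bla HeLa, endogenous GR with stably integrated GRE-beta-lactamase reporter. Treatment 18 h, 37 C, compounds delivered in DMSO. Detection via LiveBLAzer B/G FRET substrate, 2 h RT, fluorescence intensity.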

[10] = target: Glucocorticoid receptor (Homo sapiens) (UniProt P04150); experiment: qHTS assay to identify small molecule antagonists of the glucocorticoid receptor (GR) signaling pathway (AID 720692; active = well fitted inhibition curve with a large enough effect in the signal ratio in the repeat runs, not every such curve was filed as active; the % refers to the signal ratio)
Summary of the method: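 Quantitative HTS in antagonist format: HeLa cells expressing endogenous GR and a stably integrated GRE-bla reporter, stimulated with 5 nM dexamethasone (final) alongside test compounds for 18 h.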

[11] = qHTS assay to identify small molecule antagonists of the glucocorticoid receptor (GR) signaling pathway - cell viability counter screen (AID 720693); note: nearly all actives have a fitted effect of over 55% in size
[12] = qHTS assay for identifying genotoxic compounds that show differential cytotoxicity against isogenic chicken DT40 cell lines with known DNA damage response pathways - wild type cell line (AID 743012); note: nearly all actives have a fitted effect of over 60% in size
Summary of the method: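 Luminescent ATP viability signal (CellTiter-Glo, 30 min RT) recorded after wild type DT40 cells were incubated with compounds for 40 h at 37 C/5% CO2.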

[13] = qHTS assay for identifying genotoxic compounds that show differential cytotoxicity against isogenic chicken DT40 cell lines with known DNA damage response pathways - Rev3 mutant cell line (AID 743014); note: nearly all actives have a fitted effect of over 55% in size
[14] = qHTS assay for identifying genotoxic compounds that show differential cytotoxicity against isogenic chicken DT40 cell lines with known DNA damage response pathways - Rad54/Ku70 mutant cell line (AID 743015); note: nearly all actives have a fitted effect of over 60% in size
[15] = qHTS assay to identify small molecule antagonists of the androgen receptor (AR) signaling pathway - cell viability counter screen (AID 743033; note: nearly all actives have a fitted effect of over 45% in size)
[16] = qHTS assay to identify small molecule antagonists of the androgen receptor (AR) signaling pathway using the MDA cell line - cell viability counter screen (AID 743041; note: nearly all actives have a fitted effect of over 45% in size)
Summary of the method: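 Cytotoxicity counter screen: MDA-kb2 AR-luc cells, compound + R1881, 16 h, 37C, 0% CO2; CellTiter-Fluor added at 15.5 h, fluorescence read after 30 min.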

[17] = target: Androgen receptor (Homo sapiens) (UniProt P10275); experiment: qHTS assay to identify small molecule antagonists of the androgen receptor (AR) signaling pathway (AID 743035; active = well fitted inhibition curve with a large enough effect in the signal ratio in the repeat runs, not every such curve was filed as active; the % refers to the signal ratio)
Chain of Androgen receptor (Homo sapiens) (P10275 whole entry, looked up): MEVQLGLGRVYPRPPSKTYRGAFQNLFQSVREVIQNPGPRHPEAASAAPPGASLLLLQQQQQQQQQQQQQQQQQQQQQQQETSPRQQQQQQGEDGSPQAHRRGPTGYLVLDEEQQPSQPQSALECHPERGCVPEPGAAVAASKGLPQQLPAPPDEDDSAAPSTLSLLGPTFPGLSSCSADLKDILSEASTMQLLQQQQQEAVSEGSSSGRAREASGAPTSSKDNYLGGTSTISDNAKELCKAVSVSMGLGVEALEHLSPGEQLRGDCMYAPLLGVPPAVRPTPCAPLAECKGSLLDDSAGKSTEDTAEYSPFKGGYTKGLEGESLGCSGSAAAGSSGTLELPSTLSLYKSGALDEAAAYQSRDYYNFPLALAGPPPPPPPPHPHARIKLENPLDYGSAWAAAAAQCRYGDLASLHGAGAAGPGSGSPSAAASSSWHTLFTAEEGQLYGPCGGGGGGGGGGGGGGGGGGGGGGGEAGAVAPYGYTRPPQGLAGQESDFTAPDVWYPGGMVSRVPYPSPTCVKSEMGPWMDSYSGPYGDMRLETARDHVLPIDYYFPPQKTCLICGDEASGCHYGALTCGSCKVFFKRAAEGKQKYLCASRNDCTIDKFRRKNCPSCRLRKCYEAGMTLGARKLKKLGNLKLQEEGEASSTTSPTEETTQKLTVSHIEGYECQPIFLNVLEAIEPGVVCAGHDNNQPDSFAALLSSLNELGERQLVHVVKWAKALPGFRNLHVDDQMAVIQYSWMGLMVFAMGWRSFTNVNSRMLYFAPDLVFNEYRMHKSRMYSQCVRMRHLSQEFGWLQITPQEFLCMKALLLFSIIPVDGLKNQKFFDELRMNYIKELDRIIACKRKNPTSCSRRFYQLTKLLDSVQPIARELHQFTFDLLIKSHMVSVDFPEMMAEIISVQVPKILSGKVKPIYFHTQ
Summary of the method: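 Quantitative HTS of the Tox21 10K library used HEK293 AR-UAS-bla cells stimulated with R1881 alongside compound for 16 h at 37C, followed by beta-lactamase FRET detection (LiveBLAzer B/G, 2 h, RT).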

[18] = target: Androgen receptor (Homo sapiens) (UniProt P10275); experiment: qHTS assay to identify small molecule agonists of the androgen receptor (AR) signaling pathway (AID 743036; active = well fitted activation curve with a large enough effect in the signal ratio in the repeat runs, with a control signal flat, not every such curve was filed as active; the % refers to the signal ratio)
Summary of the method: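 AR-UAS-bla HEK293 cells, plated 4 h before dosing, were treated with compound for 16 h at 37C. beta-Lactamase reporter read after 2 h with LiveBLAzer B/G FRET substrate at room temperature.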

[19] = target: Androgen receptor (Homo sapiens) (UniProt P10275); experiment: qHTS assay to identify small molecule agonists of the androgen receptor (AR) signaling pathway using the MDA cell line (AID 743040; note: nearly all actives have a fitted effect of over 20% in size)
Summary of the method: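 Luciferase read-out, ONE-Glo, 30 min RT. Cells: MDA-kb2 AR-luc, MMTV promoter with AR and GR response elements. Compound exposure 16 h, 37C, 0% CO2, after 5 h pre-incubation. qHTS agonist mode.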

[20] = target: Androgen receptor (Homo sapiens) (UniProt P10275); experiment: qHTS assay to identify small molecule antagonists of the androgen receptor (AR) signaling pathway using the MDA cell line (AID 743042; note: nearly all actives have a fitted effect of over 55% in size)
Summary of the method: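 MDA-kb2 breast carcinoma cells carrying MMTV-luciferase (AR/GR responsive) were co-treated with compounds and the agonist R1881 for 16 h at 37C. Inhibition read as ONE-Glo luminescence; CellTiter-Fluor fluorescence measured in parallel for cytotoxicity.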
% is set by controls: 0 for no effect and ±100 for the full control effect.

N#CCC(=O)NN
inactive: outcome [1] | outcome [2] | outcome [3] | outcome [4] | outcome [5] | outcome [6] | outcome [7] | outcome [8] | Potency [9] | outcome [10] | outcome [11] | Potency [12] | Potency [13] | Potency [14] | outcome [15]

CC1(C)Oc2ccc(C#N)cc2[C@@H](N2CCCC2=O)[C@@H]1O
inactive: outcome [1] | outcome [2] | outcome [3] | outcome [4] | outcome [5] | outcome [6] | outcome [7] | outcome [8] | Potency [9] | outcome [10] | outcome [11] | Potency [12] | Potency [13] | Potency [14] | outcome [15] | Potency [16]

Cc1c(N)cccc1Cl
inactive: outcome [1] | outcome [2] | outcome [3] | outcome [4] | outcome [5] | outcome [6] | outcome [7] | outcome [8] | Potency [9] | outcome [10] | outcome [11] | Potency [12] | Potency [13] | Potency [14] | outcome [15] | Potency [16]

C[Si]1(C)O[Si](C)(C)O[Si](C)(C)O[Si](C)(C)O[Si](C)(C)O1
inactive: outcome [1] | outcome [2] | outcome [3] | outcome [4] | outcome [5] | outcome [6] | outcome [7] | outcome [8] | Potency [9] | outcome [10] | outcome [11] | Potency [12] | Potency [13] | Potency [14] | outcome [15] | Potency [16]

O=Cc1cc2ccccc2o1
inactive: outcome [1] | outcome [2] | outcome [3] | outcome [4] | outcome [5] | outcome [6] | outcome [7] | outcome [8] | Potency [9] | outcome [10] | outcome [11] | Potency [12] | Potency [14] | outcome [15] | Potency [16]

CC(=O)O[C@@H]1CC2CCC1(C)C2(C)C (stereo partly specified)
inactive: outcome [1] | outcome [2] | outcome [3] | outcome [4] | outcome [5] | outcome [6] | outcome [7] | outcome [8] | Potency [9] | outcome [10] | outcome [11] | Potency [12] | Potency [13] | Potency [14] | outcome [15] | outcome [17] | outcome [18] | Potency [19] | Potency [16] | outcome [20]

COC(=O)/C=C\C(=O)O
inactive: outcome [1] | outcome [2] | outcome [3] | outcome [4] | outcome [5] | outcome [6] | outcome [7] | outcome [8] | Potency [9] | outcome [10] | outcome [11] | Potency [12] | Potency [13] | Potency [14] | outcome [15] | Potency [16]

CC1OCCC1=O (stereo unspecified)
inactive: outcome [1] | outcome [2] | outcome [3] | outcome [4] | outcome [5] | outcome [6] | outcome [7] | outcome [8] | Potency [9] | outcome [10] | outcome [11] | Potency [12] | Potency [13] | Potency [14] | outcome [15] | Potency [16]

[O]=[Mo](=[O])=[O]
inactive: fluorescence, % of fluorescein [1] -0.0315% [at 18.6 µM] | fluorescence, % of fluorescent control [2] 0.0055% [at 18.6 µM] | activity change [3] 0.118% [at 18.6 µM] | fluorescence, % of fluorescent control [4] 0.0845% [at 18.6 µM] | fluorescence, % of Rose Bengal [5] 0.0301% [at 18.6 µM] | fluorescence, % of fluorescent control [6] 0.041% [at 18.6 µM] | fluorescence, % of fluorescein control [7] -0.0406% [at 18.6 µM] | fluorescence, % of fluorescent control [8] 0.0613% [at 18.6 µM] | Potency [9] | outcome [10] | outcome [11] | Potency [12] | Potency [14] | outcome [15] | Potency [16]

CN(C)CCCCl
inactive: outcome [1] | outcome [2] | outcome [3] | outcome [4] | outcome [5] | outcome [6] | outcome [7] | outcome [8] | Potency [9] | outcome [10] | outcome [11] | Potency [12] | Potency [13] | Potency [14] | outcome [15]

CC1c2ccccc2CN1NC(=O)c1ccc(Cl)c(S(N)(=O)=O)c1 (stereo unspecified)
inactive: outcome [1] | outcome [2] | outcome [3] | outcome [4] | outcome [5] | outcome [6] | outcome [7] | outcome [8] | Potency [9] | outcome [10] | outcome [11] | Potency [12] | Potency [13] | Potency [14] | outcome [15] | Potency [16]

CNCCS(=O)(=O)O
inactive: outcome [1] | outcome [2] | outcome [3] | outcome [4] | outcome [5] | outcome [6] | outcome [7] | outcome [8] | Potency [9] | outcome [10] | outcome [11] | Potency [12] | Potency [13] | Potency [14] | outcome [15] | Potency [16]

COc1nc(N)nc2nc[nH]c12
inactive: outcome [1] | outcome [2] | outcome [3] | outcome [4] | outcome [5] | outcome [6] | outcome [7] | outcome [8] | Potency [9] | outcome [10] | outcome [11] | Potency [12] | Potency [13] | Potency [14] | outcome [15] | Potency [16]

CC(=O)OCC(=O)Nc1cc(C#N)cc(NC(=O)COC(C)=O)c1Cl
inactive: outcome [1] | outcome [2] | outcome [3] | outcome [4] | outcome [5] | outcome [6] | outcome [7] | outcome [8] | Potency [9] | outcome [10] | outcome [11] | Potency [12] | Potency [13] | Potency [14] | outcome [15] | Potency [16]

O=C(O)CCCCCC(=O)O
inactive: outcome [1] | outcome [2] | outcome [3] | outcome [4] | outcome [5] | outcome [6] | outcome [7] | outcome [8] | Potency [9] | outcome [10] | outcome [11] | Potency [12] | Potency [13] | Potency [14] | outcome [15] | Potency [16]

CC1=C(C(=O)O)N2C(=O)[C@@H](NC(=O)[C@H](N)C3=CCC=CC3)[C@H]2SC1
inactive: outcome [1] | outcome [2] | outcome [3] | outcome [4] | outcome [5] | outcome [6] | outcome [7] | outcome [8] | Potency [9] | outcome [10] | outcome [11] | Potency [12] | Potency [13] | Potency [14] | outcome [15] | Potency [16]
